Bioassay records: PubChem BioAssay, National Center for Advancing Translational Sciences (NCATS)
Only some compounds are listed: those with a hit (about 7.5% of all), similar ones and a draw of the others.
NPC1 promoter act = qHTS Assay for NPC1 Promoter Activators; Huh7 NPC1 promoter luciferase reporter, 24 h; Potency, µM (highest dose often 9.22 µM), usual class: activators; 320,000 tested, 2.4% active; also: nearly all actives have a fitted effect of over 60% in size
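NPC1 promoter–luciferase Huh7 cells; 24 h compound; luminescence.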
Luc counter = Counterscreen for Luciferase (Kinase-Glo TM) Inhibition | Luciferin 4-monooxygenase (Photuris pensylvanica), Q27757 | Kinase-Glo luciferase, ATP luminescence, 8 min | Potency, µM (series often up to 38.3 µM), usual class: inhibitors | 200,000 tested, 0.28% active | AID 1379, 2008; also: nearly all actives have a fitted effect of over 60% in size
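Inhibition of Kinase-Glo luciferase light generation was assessed at 10 uM ATP in pH 7.2 imidazole buffer, with luminescence measured after eight minutes at ambient temperature.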
ELG1 genotox = qHTS screen for small molecules that induce genotoxicity in human embryonic kidney (HEK293T) cells expressing luciferase-tagged ELG1; HEK293T ELG1-luciferase reporter, luminescence, 16 h; Potency, µM (top dose mostly 46 µM), most hits filed as activators; 330,000 tested, 1.3% active; AID 504466, 2011; also: nearly all actives have a fitted effect of over 60% in size
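HEK293T cells expressing luciferase-tagged ELG1 were exposed to compound or DMSO vehicle for 16 hr at 37 °C and 5% CO2. Luciferase activity was then measured with ONE-Glo after 30 min at room temperature.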
Rab9 prom act = qHTS Assay for Rab9 Promoter Activators; Potency, µM (highest dose often 9.22 µM), most hits filed as activators; Huh7 Rab9 promoter-luciferase reporter, luminescence, 24 h; 320,000 tested, 2.8% active; AID 485297, 2010; also: nearly all actives have a fitted effect of over 60% in size
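Luminescence from Amplite-detected luciferase (10 minutes, ambient) reports Rab9 promoter activation. Before that, stable Rab9-luciferase Huh7 cells (1500/well, reduced-serum OP-MEM I plus 10% FBS) were exposed to compound for 24 hours at 37C.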
SMN2 splice enh = qHTS Assay for Enhancers of SMN2 Splice Variant Expression | HEK293 SMN2-luciferase splicing reporter, luminescence, 30-36 h | Potency, µM (highest dose often 46.1 µM), most hits filed as activators | 210,000 tested, 2.8% active | AID 1458, 2008; also: nearly all actives have a fitted effect of over 55% in size
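HEK293 cells carry an SMN2 […]–luciferase reporter in which exon 7 inclusion puts luciferase in frame. Cells were plated 10-12 h before compound addition, then incubated 30-36 h at 37C. ONE-Glo luminescence was read; sodium butyrate at 4.5 mM final served as control.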
FLuc modulator = qHTS profiling assay for firefly luciferase inhibitor/activator using purifed enzyme and Km concentrations of substrates (counterscreen for miR-21 project); purified FLuc, Km substrates, luminescence inhibition; 360,000 tested, 6.9% active; Potency, µM (top dose mostly 57.5 µM), most hits filed as inhibitors; Luciferin 4-monooxygenase (Photinus pyralis), P08659; also: nearly all actives have a fitted effect of over 55% in size
Target sequence (P08659 whole entry, looked up): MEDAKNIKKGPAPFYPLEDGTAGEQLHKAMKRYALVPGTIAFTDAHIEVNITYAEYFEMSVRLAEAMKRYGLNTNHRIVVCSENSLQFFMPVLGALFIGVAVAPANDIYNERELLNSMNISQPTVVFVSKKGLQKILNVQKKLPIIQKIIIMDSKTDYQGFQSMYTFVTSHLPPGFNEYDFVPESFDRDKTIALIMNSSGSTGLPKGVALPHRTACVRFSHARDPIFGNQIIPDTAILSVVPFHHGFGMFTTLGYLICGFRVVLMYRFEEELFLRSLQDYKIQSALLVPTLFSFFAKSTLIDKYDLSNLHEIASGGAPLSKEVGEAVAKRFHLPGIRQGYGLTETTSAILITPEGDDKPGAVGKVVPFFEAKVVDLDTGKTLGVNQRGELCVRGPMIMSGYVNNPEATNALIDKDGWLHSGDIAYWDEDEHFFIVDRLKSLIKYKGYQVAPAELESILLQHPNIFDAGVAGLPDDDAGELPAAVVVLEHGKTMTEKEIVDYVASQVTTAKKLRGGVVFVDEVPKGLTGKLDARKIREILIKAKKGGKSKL
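Purified P. pyralis luciferase, 10 nM final, with Km-level 10 uM D-luciferin and 10 uM ATP in 50 mM Tris acetate pH 7.5, 10 mM Mg acetate, 0.01% Tween-20, 0.05% BSA; 6-point qHTS titration about 60 µM downward; luminescence read.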
Numbers stand for hits; 0 = inactive; ? = inconclusive; - = not tested or not shown; [ ] = remark or other dose. Calls follow the shape of the dose curve; as a rule, active = well fitted curve in the direction sought with a large enough effect; inconclusive = small, poorly fitted or top-dose-only effect, or another doubt; inactive = no such curve, though single readings can be large; an effect the other way counts as inactive or inconclusive.

SMILES	NPC1 promoter act	Luc counter	ELG1 genotox	Rab9 prom act	SMN2 splice enh	FLuc modulator
O=C(COC(=O)Cc1ccccc1)Nc1ccc(SC(F)F)cc1	0	0	0	0	0	19µM
COc1ccc(Cl)cc1N=Cc1c(O)n(C)c(=O)n(C)c1=O	0	-	0	0	-	0
CNC(=O)COC(=O)c1ccc(-c2nc3ccccc3s2)s1	?	0	3.7µM	0	16µM	1.1µM
NC(=O)c1ccc(N=Nc2c(O)[nH]c(=O)[nH]c2=O)cc1	0	0	0	0	0	0
COc1ccc(C(=O)Nc2cccc(S(=O)(=O)NCc3ccco3)c2)cc1	-	-	0	-	-	-
CC(=O)N1CCc2cc(S(=O)(=O)N3CCN(c4ccc(C)cc4)C(C)C3)ccc21 (stereo unspecified)	-	-	-	-	0	0
COC(=O)[C@]1(C)CC[C@@]2(C)CC[C@@]3(C)C4=CC=C5C(=CC(=O)C(O)=C5C)[C@@]4(C)CC[C@@]3(C)C2C1 (stereo partly specified)	-	0	-	-	0	-
Cc1ccc2nc3c(cc2c1)CC1(C(=O)N(C)C(=O)N(C)C1=O)C1CCCCN31 (stereo unspecified)	?	0	?	0	?	5.4µM
Cc1c([C@@H](C)C2NC[C@H](C)C[C@@H]2O)ccc2c1C[C@@H]1[C@H]2CC=C2C[C@@H](O)CC[C@@]21C (stereo partly specified)	-	0[7.66 µM]	-	-	0[9.22 µM]	-
Cc1ccc(Cn2nc(C(=O)Nc3ccc(Br)cc3)cc2C)cc1	0	-	21µM	0	-	9.5µM
COc1cc2cc(c1Cl)N(C)C(=O)C[C@H](OC(=O)C(C)C)[C@]1(C)O[C@@H]1[C@@H](C)[C@H]1C[C@](O)(NC(=O)O1)[C@@H](OC)/C=C\C=C(\C)C2	-	0[7.66 µM]	-	-	0[9.22 µM]	-
Cc1ccc2nc3c(cc2c1)CC1(C(=O)N(C)C(=O)N(C)C1=O)C1COCCN31 (stereo unspecified)	0	-	?	0	-	15µM
CCc1cc2c(=O)n(C(C)C(=O)OC3CCCCC3)cnc2s1 (stereo unspecified)	?	0	9.2µM	?	11µM	15µM
NC(=O)c1ncn(C2OC(CO)C(O)C2O)n1 (stereo unspecified)	-	0	-	-	16µM	-
COC(=O)C(O)(c1ccc(NC(=O)Oc2ccccc2)cc1)C(F)(F)F (stereo unspecified)	0	0	0	0	0	15µM
O=C1NC(=O)C(=Cc2cc(Cl)ccc2OCc2ccc(C(=O)O)cc2)C(=O)N1	0	0	0	0	0	24µM
CCOc1ccc2nc(N3CCC(C(=O)Nc4ccc(Br)cc4F)CC3)sc2c1	-	-	-	-	13µM	15µM
O=c1c2ccccc2nc(-c2ccccc2)n1-c1ccccc1	0	-	0	0	-	0
CCOc1cc(C=C2C(=O)NC(=O)NC2=O)ccc1OCC(=O)N1CCOCC1	0	0	0	0	0	0
CC(=O)Oc1c2c(c(CC=C(C)C)c3c1C(=O)C1=CC4CC5C(C)(C)OC(C/C=C(\C)C(=O)O)(C4=O)[C@]15O3)OC(C)(CCC=C(C)C)C=C2 (stereo partly specified)	-	0	-	-	0	-
CN(C)c1ccc(/C=C/[N+](=O)[O-])cc1	0	0	?	0	11µM	?
COc1ccc(-c2nc3ccccc3c(=O)n2-c2nccs2)cc1	0	0	0	0	0	24µM
CCc1ccc(N2C(=O)NC(=O)/C(=C\c3cccn3CCOc3ccc(C(C)C)cc3)C2=O)cc1	0	0	10µM	?	0	0
NC(=O)c1cn(C2OC(CO)C(O)C2O)c2ncnc(N)c12 (stereo unspecified)	0	0	0	0	0	0
Cn1c(O)c(C2=NNC(c3ccc(Cl)cc3)C2)c(=O)n(C)c1=O (stereo unspecified)	0	-	0	0	-	9.5µM
SMILES	NPC1 promoter act	Luc counter	ELG1 genotox	Rab9 prom act	SMN2 splice enh	FLuc modulator
COc1ccc2cc1Oc1ccc(cc1)CC1c3cc(c(OC)cc3CCN1C)Oc1c(OC)c(OC)cc3c1C(C2)N(C)CC3 (stereo unspecified)	-	0	-	-	0	-
Cc1ccc(/C=C2/C(=O)NC(=O)N(Cc3ccc(F)cc3)C2=O)o1	0	-	0	0	-	0
CCCOc1ccc(C(=O)Nc2ccc(-c3cc4ccccc4oc3=O)c(C)c2)cc1	-	-	-	-	0	1.7µM
C/C(=C\c1ccc(N(C)C)cc1)[N+](=O)[O-]	0	0	0	0	0	?
Cc1c(OC(=O)N(C)C)ccc2c1O/C(=C\c1ccco1)C2=O	?	-	0	4µM	-	0.48µM
CC[C@H](CO)Nc1nc(NCc2ccccc2)c2ncn(C(C)C)c2n1	-	0	-	-	18µM	-
COc1ccc(NC2=NC(C)(C)CS2)cc1	?	0	?	?	11µM	?
